High-throughput results (PubChem BioAssay)
IL-1B inflam inh: blocks inflammasome-driven IL-1 beta release | THP-1 LPS/ATP IL-1B secretion, AlphaLISA, 16 h; hits give low values | actives 4.7% (n = 360,000) | activity change, % at 57.5 µM; in the data active means activity change below about -50%; inconclusive means mostly about -30% to -49%
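THP-1 cells pretreated 1 hr with compounds (up to 57.5 uM final), then stimulated with LPS (250 ng/mL final) plus ATP (1.25 mM final); secreted IL-1B measured by AlphaLISA after 16 hr, decreased signal indicating inhibition.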
HT1080 IDH1KD tx: toxicity to HT-1080 IDH1 knockdown cells (counter line); HT-1080 IDH1 knockdown viability, ATP luminescence, 48 h; Potency, µM (top dose mostly 46.1 µM), without a hit: at the top dose activity, negative = toxicity, usual class: cytotoxic; actives 2% (n = 360,000);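 further: potency means the concentration at half of the fitted maximal effect; 0% = DMSO wells and -100% = cell-free medium wells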
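Knockdown cells (IDH1KD HT-1080) received compounds 2 h after plating at 750 cells/well and were kept 48 h at 37 °C in 5% FBS RPMI. A CellTiter-Glo luminescence read gave % activity for curve fitting.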
DT40 TDP1 CPT: DT40-hTDP1 cell growth loss with CPT; chicken DT40 Tdp1-/-;hTDP1 cells + 20 nM CPT, ATP luminescence, 48 h; Potency, µM (titrated, usually from 46.2 µM), for the others: top-dose activity change, negative = growth inhibition, hits mostly inhibitors; actives 12% (n = 420,000); AID 686979; further: potency means the concentration at half of the fitted maximal effect; nearly all actives have a fitted effect of over 55% in size
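Cell growth measured by CellTiter-Glo luminescence after a minimum 48 h, 37 C compound exposure with 20 nM CPT in Tdp1-knockout DT40 cells stably expressing hTDP1, seeded 400/well; qHTS titration format.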
TDP1 cell noCPT: qHTS for Inhibitors of human tyrosyl-DNA phosphodiesterase 1 (TDP1): qHTS in cells in absence of CPT | DT40 Tdp1-/- hTDP1 cells, no CPT, ATP luminescence, 48 h | Potency, µM (highest dose often 46.2 µM), for inactives: at the top dose activity change, negative = growth inhibition, most hits filed as inhibitors | actives 15% (n = 420,000) | AID 686978, 2013; further: potency means the concentration at half of the fitted maximal effect; nearly all actives have a fitted effect of over 55% in size
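No-CPT arm: Tdp1-/-;hTDP1 DT40 cells (400/well) plus compounds, incubated ≥48 hr at 37 °C. Readout CellTiter-Glo luminescence.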
ELG1 repair inh: inhibitors of ELG1-dependent DNA repair in HEK293T cells | HEK293T ELG1-luciferase reporter, luminescence, 16 h; DNA damage induced by 5-fluorouridine | Potency, µM (titrated, usually from 46.1 µM), for the others: at the top dose activity change, negative = inhibition, usual class: inhibitors | actives 2.3% (n = 330,000) | AID 504467; further: potency means the concentration at half of the fitted maximal effect; nearly all actives have a fitted effect of over 55% in size
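Cells (2,000 per well) received 5-fluorouridine plus test compound or DMSO and were incubated 16 hr at 37 °C, 5% CO2. Luciferase activity was read by luminescence 30 min after ONE-Glo addition; signal suppression marked inhibition of damage-induced ELG1 function.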
HT1080-NT tox: kills 2HG-producing HT-1080-NT fibrosarcoma cells | HT-1080-NT fibrosarcoma viability, CellTiter-Glo ATP luminescence, 48 h | Potency, µM (doses to about 46.1 µM), inactives show at the top dose activity, negative = less viability, usual class: cytotoxic | actives 1.6% (n = 360,000) | AID 686970;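 further: NT is the 2HG producing partner of a matched IDH1 knockdown line; potency means the concentration at half of the fitted maximal effect; 0% = DMSO-treated cells and -100% = media-only wells without cells; nearly all actives have a fitted effect of over 55% in size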
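Luminescent CellTiter-Glo readout after 48 hours of compound exposure at 37 degrees C defined viability of HT-1080-NT cells. Activity was normalized to DMSO wells and cell-free media wells; concentration-response curves were fitted and assigned curve classes.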
Numbers without * were called inactive; ? = inconclusive; nt = no result given; [ ] = another dose, or the depositor's remark. Hits are enriched below; roughly 19% of the tested compounds scored in any of these assays. Unless noted, the call rests on the fitted dose curve; in most records, active means well fitted curve in the direction sought with a large enough effect; inconclusive means small, poorly fitted or top-dose-only effect, or another doubt; inactive means no such curve, though single readings can be large; an effect the other way counts as inactive or inconclusive. Unless noted, on the % scale 0 is the no-effect control and ±100 the full control effect.

SMILES | IL-1B inflam inh | HT1080 IDH1KD tx | DT40 TDP1 CPT | TDP1 cell noCPT | ELG1 repair inh | HT1080-NT tox
COc1ccc(OC)c(NC(=O)COC(=O)c2n[nH]c3ccccc23)c1 | -2.8 | 0.0% | 20.6µM* | 16.4µM* | ? | 2.8%[9.24 µM]
COc1ccc(CNC(=O)c2ccc(NC(=O)N3CCCCc4ccccc43)cc2)cc1 | nt | nt | ? | 18.4µM* | nt | nt
Clc1ccc(CCNC(c2nnc(-c3ccccc3)o2)c2ccccc2Cl)cc1 (centres undefined) | nt | nt | 18.4µM* | 23.1µM* | nt | nt
COc1ccc(-c2noc(CSc3nnc(C)n3-c3ccc(F)cc3)n2)cc1 | nt | nt | ? | -26.3% | nt | nt
CCOC(=O)C1CCN(C(=O)c2ccc3c(c2)NC(=O)/C(=C\c2cccc(C)c2)S3)CC1 | -18.8 | 0.0% | ? | 18.4µM* | 14.6µM* | -0.5%
Cc1ccc(NC(=S)N(CCN(C)C)C(C)c2ccco2)cc1C (centres undefined) | -18.6 | 12.9% | 18.4µM* | ? | -18.4% | 8.0%
Cc1cccc(-n2cc(CNCCc3nc(C)cc(C)n3)c(-c3cccc(F)c3)n2)c1 | ? | ? | 11.6µM* | 4.61µM* | 23.1µM* | ?
C[C@@H]1CC=C[C@H]2[C@H]1C(=O)N(Cc1ccccc1)[C@H]2c1ccc(/C=C/c2ccccc2)cc1F | -1.8 | -25.3% | ? | -55.0% | -1.1% | ?
C/C(=N/NC(=O)c1cc2ccccc2cc1O)C1C(=O)c2ccccc2C1=O | -18.3 | ? | -26.4% | -5.6% | ? | -22.3%
C=CCOC(=O)C1=C(C)Nc2ncnn2C1c1cccs1 (centres undefined) | 10.8 | 2.9% | -7.5% | -20.0% | -11.9% | -1.4%
O=C(c1nc2ccc(Cl)cn2c1CN1CCC[C@H]1CO)N1CCCCCCC1 | 20.4 | 13.2% | 5.8% | 15.0% | 9.6% | 0.0%
CC(=O)c1c(C)[nH]c(C(=O)OCC(=O)N2CC(C)OC(C)C2)c1C (centres undefined) | 25.0 | -2.2% | -5.1% | -14.3% | 28.5% | -8.4%
CC(C)NC(=O)N1CC[C@@]2(CCCN(C(=O)c3csnn3)C2)C1 | nt | nt | 6.1% | 0.3% | nt | nt
COc1ccc(CN(C(=O)c2ccc(OCC(C)C)cc2)C2CCS(=O)(=O)C2)cc1 (centres undefined) | nt | nt | 11.6µM* | ? | nt | nt
CCS(=O)(=O)c1ccc2oc(SCC(=O)NC3CCCC(C)C3C)nc2c1 (centres undefined) | -14.0 | -19.1% | ? | ? | ? | -5.4%
Cc1cc(Cl)ccc1OCC(=O)OCC(=O)c1c(N)n(C)c(=O)n(C)c1=O | 2.7 | -0.2% | 3.6% | 16.6% | 17.1% | -0.6%[9.24 µM]
COc1ccc(NC(=O)COC(=O)c2c3c(nc4ccccc24)CCCC3)cc1 | ? | ? | ? | ? | 16.4µM* | -13.7%
COc1ccccc1C(=O)Nc1cccc(OCc2cc(=O)n3ccccc3n2)c1 | nt | nt | -15.1% | -21.2% | nt | nt
COc1cc(F)ccc1-c1csc(C(O)c2ccc(F)cc2)n1 (centres undefined) | -5.9 | ? | 23.1µM* | ? | nt | -1.9%
c1ccc(-c2nc3cc4ccccc4cc3[nH]2)nc1 | -94.9* | ? | ? | ? | ? | ?
O=C(c1n[nH]c2c1CCCC2)N1CCC(n2c(C3CCCO3)nc3ccccc32)CC1 (centres undefined) | nt | nt | -6.2%[9.04 µM] | -25.7% | nt | nt
COc1ccc(CNC(=O)c2cc3ccccn3n2)cc1OC | nt | nt | -22.6% | -10.7% | nt | nt
COC(=O)N(C)C[C@@H]1OCc2ccccc2-c2c(n(C)c3ccccc23)C(=O)N([C@H](C)CO)C[C@@H]1C | -22.7 | -4.7% | ? | 25.9µM* | nt | -7.8%
COc1cc(C#N)c(NC(=O)CN2CCN(CCO)CC2)cc1OC | 20.2 | 25.1% | 4.1% | -7.1% | 8.3% | 7.3%
C#CCOCCOCCOCCNc1nc(N2CCN(C(=O)[C@H](Cc3cc4ccccc4[nH]3)n3cc([C@@H](N)C(C)CC)nn3)CC2)nc(N2CCN(C(=O)[C@H](Cc3cc4ccccc4[nH]3)n3cc([C@@H](N)CC(C)C)nn3)CC2)n1 (some centres undefined) | nt | nt | nt | nt | -4.8% | nt
SMILES | IL-1B inflam inh | HT1080 IDH1KD tx | DT40 TDP1 CPT | TDP1 cell noCPT | ELG1 repair inh | HT1080-NT tox
CCN(CC)CCn1c2ccccc2c2cnc(N=CN(C)C)c(C#N)c21 | nt | ? | 16.4µM* | 16.4µM* | -14.1% | ?
CC(C(=O)N1CCOCC1)N1C(=O)c2cccc3cccc(c23)C1=O (centres undefined) | -0.6 | 13.5% | -13.9% | -23.1% | 7.5% | 10.9%
CC(C)(C)c1ccc(S(=O)(=O)NNC(=O)c2cc3ccccc3[nH]2)cc1 | 5.0 | 20.6µM* | ? | ? | ? | 20.6µM*
CCOc1ccc(OCC)c(NS(=O)(=O)c2cc(-c3onc(C)c3C)ccc2OC)c1 | nt | nt | -17.0% | -9.0% | nt | nt
O=C1NC(=O)/C(=C\c2ccccc2OCc2ccc([N+](=O)[O-])cc2)N1 | 0.0 | -13.9% | ? | ? | ? | -7.5%
CCN1CCCC1CNC(=O)c1cnn(-c2nccc(-c3cc4ccccc4o3)n2)c1C1CC1 (centres undefined) | nt | nt | ? | 4.11µM* | nt | nt
CC(O)CNc1nc(Cl)c(C#N)s1 (centres undefined) | -1.1 | 1.6% | 12.1% | 10.8% | -11.6% | -0.2%
Cc1cc(Br)cc(C)c1NC(=O)c1sc2ncn(Cc3cccc(F)c3)c(=O)c2c1C | nt | nt | 16.4µM* | 18.4µM* | nt | nt
CCOc1ccc(NC(=O)CN(C)C(=O)CCCOc2ccc(Br)cc2)cc1OCC | -7.3 | -12.9% | 18.4µM* | ? | -18.1% | -3.6%
COc1ccc(-c2ccc(C(C)=O)cc2)cc1[C@H]1[C@@H]2C=CCC[C@@]2(C)C(=O)N1Cc1ccccc1 | ? | -11.1% | ? | -83.0% | 20.6µM* | ?
O=C(CCCN1C(=O)/C(=C/c2ccccc2Cl)SC1=S)NNC(=O)c1ccccc1 | -102.4* | 10.0% | 18.4µM* | 16.4µM* | -15.9% | 5.2%
COc1cc(CNC2CCCC2)cc(Cl)c1OCc1ccccc1F | -76.3* | 12.6µM* | 16.4µM* | 13µM* | 0.0% | ?
